We go through six compounds from PubChem BioAssay (NCATS).

Records with an inconclusive call do not appear. Calls of active or inactive are those of the source. Unless noted, how the calls were made is not given here.

The nature of assay [1]: qHTS profiling for inhibitors of Plasmodium falciparum (3D7) proliferation (AID 743322).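 Further: infected erythrocytes exposed to compound for 72 h before lysis; 100% = DMSO vehicle wells and 0% = 0.29 µM artemisinin.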 The settings on record: P. falciparum 3D7 proliferation; at 28.7 µM (top of the series) unless noted. The method, boiled down: (§1)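 Erythrocytes infected with P. falciparum (0.3% parasitemia, 2.5% hematocrit) incubated with compounds 72 h at 37 C, 5% CO2. Lysis with saponin/Triton buffer containing SYBR Green I, overnight at room temperature in the dark; DNA fluorescence (485/535 nm) normalised to 0.29 uM artemisinin and DMSO.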

The nature of assay [2]: qHTS profiling for inhibitors of Plasmodium falciparum (HB3) proliferation (AID 743324; active means well fitted curve in the direction sought with a large enough effect; an effect the other way counts as inactive or inconclusive;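 further: 100% = DMSO vehicle wells and 0% = artemisinin-treated control wells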). The conditions noted are these: Plasmodium falciparum HB3 blood-stage proliferation; at 28.7 µM (top of the series) unless noted. In outline:
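P. falciparum HB3 grown in erythrocytes (0.3% parasitemia, 2.5% hematocrit final) with compound for 72 h at 37 C, 5% CO2. Parasite DNA detected by SYBR Green after saponin/triton lysis overnight; normalized to 0.29 uM artemisinin and DMSO.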

The nature of assay [3]: qHTS profiling of the MIPE4 collection as inhibitors of Plasmodium falciparum (3D7) proliferation (AID 743344).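 Further: scaled between DMSO vehicle wells and 0.29 µM artemisinin as full inhibition.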 The conditions noted are these: P. falciparum 3D7 in erythrocytes, SYBR Green DNA fluorescence, 72 h; at 28.5 µM (top of the series) unless noted. In outline:
as §1

The nature of assay [4]: qHTS profiling of the MIPE4 collection as inhibitors of Plasmodium falciparum (DD2) proliferation (AID 743345). The conditions noted are these: P. falciparum Dd2 in erythrocytes, SYBR Green DNA, 72 h; at 28.5 µM (top of the series) unless noted. The method, boiled down:
as §1

A short description of assay [5]: qHTS profiling of the MIPE4 collection as inhibitors of Plasmodium falciparum (DD2) proliferation (Rep 2) (AID 743346). The conditions noted are these: P. falciparum Dd2 in erythrocytes, SYBR Green DNA, 72 h; at 28.5 µM (top of the series) unless noted. The method, boiled down:
as §1

Assay [6] can be described thus: qHTS profiling of the MIPE4 collection as inhibitors of Plasmodium falciparum (HB3) proliferation (AID 743347).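 Further: plate controls were DMSO vehicle wells for no effect and artemisinin wells for full effect.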 The settings on record: P. falciparum HB3 in erythrocytes, SYBR Green DNA, 72 h; at 28.5 µM (top of the series) unless noted. In outline:
as §1

Assay [7] is described as follows: Cell Proliferation Assay Versus the ED40515 IL2 Dependent ATL cell lines (AID 1053195; calls by dose curve). The conditions noted are these: ED40515 IL2-dependent ATL cells. In outline: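 IL2-dependent ED40515 ATL cells grown with IL2, 1000 cells/well in phenol red-free RPMI + 5% FBS, exposed 48 hours at 37C. Viability by CellTiter-Glo luminescence after 15 min at RT; 9.2 uM bortezomib as control.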

A short description of assay [8]: Identifying Small Molecule Inhibitors of Pancreatic Cancer Stem Cells (A2780, Spheroid) (AID 1259357; active means well fitted curve in the direction sought with a large enough effect; an effect the other way counts as inactive or inconclusive;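 further: spheroids pre-formed over 14 days in stem cell medium on hydrogel; compound exposure lasted 48 h before the ATP luminescence read; 100% = DMSO treated cells and 0% = wells without cells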). The settings on record: Potency: A2780 spheroid viability. In outline: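 Pre-formed 14-day tumor spheroids or adherent cells dosed and incubated 48 h, 37C, 5% CO2. Viability assessed by CellTiter-Glo.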
Assay [9] in a line: qHTS assay for measurement of the activity of small molecule inhibitors on Zika virus induced Caspase-3 activity in human iPSC derived neural progenitor cells (hNPCs) (AID 1224857; active means well fitted curve in the direction sought with a large enough effect; an effect the other way counts as inactive or inconclusive; further: % of control where 0% means no effect; nearly all actives have a fitted effect of over 65% in size). The method, boiled down:
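Quantitative HTS format: human iPSC neural progenitors, 1 h compound pretreatment, ZIKV 2 FFU/cell for 6 h at 37 C. Percent inhibition derived from luminescent caspase-3/7 signal between uninfected and infected controls.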

Assay [10] in a line: qHTS assay for measurement of the activity of small molecule inhibitors on Zika virus induced Caspase-3 activity in human astrocytoma cells (AID 1224859; active means well fitted curve in the direction sought with a large enough effect; an effect the other way counts as inactive or inconclusive;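 further: plate controls were ZIKV-infected untreated cells for no effect and uninfected cells for full effect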). In outline: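 Readout is luminescence from Caspase-Glo 3/7 added after a 6 h ZIKV infection (2 FFU/cell) of compound-pretreated (1 h) SNB-19 cells; data expressed as % inhibition versus uninfected and infected wells.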
Assay [11] is described as follows: qHTS profiling for inhibitors of Plasmodium falciparum (DD2) proliferation (AID 743323). The conditions noted are these: lower = more inhibition; at 28.7 µM (top of the series) unless noted. The method, boiled down: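 1536-well qHTS; infected RBCs 0.3% parasitemia/2.5% Hct final; cpd 72 h 37 C 5% CO2; lysis buffer + SYBR Green I, o/n RT dark; FI 485/535; norm. to 0.29 uM artemisinin and DMSO, plate-stack corrected.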

The nature of assay [12]: High-throughput drug toxicity screening in the BPDCN cell line Gen2.2 (AID 1224824).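 Further: cells exposed to compounds for 48 h before reading.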 The conditions noted are these: Gen2.2 BPDCN cells; at 45.8 µM (top of the series) unless noted. In outline:
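Gen2.2, 500 cells/well, phenol red-free RPMI/10% FBS/Pen-Strep; 48 h cpd, 37 °C/5% CO2; CTG lum, 15 min RT. Norm: DMSO = 100%, bortezomib 9.2 uM final = 0%.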

A short description of assay [13]: High-throughput drug toxicity screening in the BPDCN cell line Cal-1 (AID 1224825). The settings on record: Cal-1 BPDCN cell viability, qHTS; at 45.8 µM (top of the series) unless noted. The method, boiled down: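 500 Cal-1 cells/well, RPMI + glutamine + 10% FBS (phenol red-free); cpd added by pin tool; 48 h, 37C, 5% CO2; CTG 15 min RT, lumi read. Normalised: DMSO 100%, bortezomib 9.2 uM 0%.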

Assay [14] in a line: qHTS Screen of the MIPE 4.0 Collection Against Ewings Sarcoma (TC71) (AID 1259253; active means well fitted curve in the direction sought with a large enough effect; an effect the other way counts as inactive or inconclusive; further: potency means the concentration at half of the fitted maximal effect; nearly all actives have a fitted effect of over 40% in size). In outline: (§2)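 After a 4 h attachment period in RPMI/5% FBS, cells were pin-dosed with test compounds; DMSO served as negative and 9.2 uM bortezomib (final) as positive control. Luminescent CellTiter-Glo signal at 48 h defined viability.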
Assay [15] is described as follows: qHTS Screen of the MIPE 4.0 Collection Against Ewings Sarcoma (EW8) (AID 1259255; active means well fitted curve in the direction sought with a large enough effect; an effect the other way counts as inactive or inconclusive; further: nearly all actives have a fitted effect of over 35% in size; further: potency means the concentration at half of the fitted maximal effect;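 on viability: 100% = DMSO-treated cells and 0% = medium-only wells without cells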). The method, boiled down: as §2
The nature of assay [16]: qHTS Screen of the MIPE 4.0 Collection Against Ewings Sarcoma (TC32) (AID 1259256; active means well fitted curve in the direction sought with a large enough effect; an effect the other way counts as inactive or inconclusive; further: potency means the concentration at half of the fitted maximal effect; nearly all actives have a fitted effect of over 45% in size). In outline:
as §2

Assay [17] is described as follows: qHTS Screen of the MIPE 4.0 Collection Against Ewings Sarcoma (RDES) (AID 1259252; active means well fitted curve in the direction sought with a large enough effect; an effect the other way counts as inactive or inconclusive; further: potency means the concentration at half of the fitted maximal effect; nearly all actives have a fitted effect of over 35% in size). In outline:
as §2

With `C[C@@H]1C[C@H]2[C@@H]3CCC4=CC(=O)C=C[C@]4(C)C3(F)[C@@H](O)C[C@]2(C)[C@@]1(O)C(=O)CO` (stereo partly drawn), the remaining parasite growth % (stronger effect = lower value) in assay [1] came to 109%. The remaining proliferation (% of control), lower = more inhibition in [2] worked out at 85.9%. In addition, the parasite growth, % of DMSO control in [3] was determined as 71.2%. Also, in assay [4], the parasite growth remaining, % of DMSO control (lower = more inhibition) came out at 96%. The parasite growth, % of control (lower = inhibition) in assay [5] was found to be 146%. Also, the growth, % of control in assay [6] was 95.5%. Besides, the Potency in assay [7] is 2.64 µM (active). Also, the Potency entry in assay [8] is “inactive”.

In the case of `C[C@]12CCC(=O)C=C1CC[C@@H]1[C@@H]2[C@@H](O)C[C@@]2(C)[C@H]1CC[C@]2(O)C(=O)CO`, in assay [1], the remaining parasite growth % (stronger effect = lower value) was 98.9%. The Potency in assay [7] was 14.8 µM (active). Also, the Potency entry in assay [9], in [10] and in assay [8] was “inactive” throughout.

`O=C(O)c1ccc(-c2c[nH]c3ccc(-c4ccccc4)cc23)cc1C1CCCC1`: the remaining parasite growth % (stronger effect = lower value) in [1] was -0.426%. The remaining proliferation (% of control), lower = more inhibition in assay [2] was -0.0688%. Moreover, the Potency in assay [7] is 5.26 µM (active). In [8], the Potency result was “inactive”.

Turning to `CC(C)c1onc(-c2c(Cl)cccc2Cl)c1COc1ccc(/C=C/c2cccc(C(=O)O)c2)c(Cl)c1`, the remaining parasite growth % (stronger effect = lower value) in assay [1] was found to be 28.5%. Further, the activity, percent of control in [11] was found to be 74.9%. Further, the remaining proliferation (% of control), lower = more inhibition in [2] was 71.7%. The Potency in assay [7] is 20.9 µM (active).

Regarding `COc1cc(Nc2ncc3c(n2)-c2ccc(Cl)cc2C(c2c(F)cccc2OC)=NC3)ccc1C(=O)O`, in assay [1], the remaining parasite growth % (stronger effect = lower value) is 89.5%. The compound further had an activity, percent of control in [11] of 78.1%. Further, in assay [2], the remaining proliferation (% of control), lower = more inhibition is 61.2%. Further, the parasite growth, % of DMSO control in assay [3] came out at 24.7%. Moreover, the parasite growth remaining, % of DMSO control (lower = more inhibition) in assay [4] worked out at 69.6%. In addition, in assay [5], the parasite growth, % of control (lower = inhibition) is 39.4%. The Potency in assay [7] was 0.0066 µM (active); in assay [14], 1.87 µM (active); in assay [15], 0.0743 µM (active); in [16], 0.059 µM (active). The cell viability, % of control (lower = more cytotoxic) in assay [12] came to 24.8%. Moreover, the viability (% of control) in assay [13] came to 28.7%. In addition, the Potency entry in assay [9] and in assay [10] was “inactive” each time.

Regarding `CN(C)C(=O)c1ccc(S(=O)(=O)c2ccc(NC(=O)[C@@](C)(O)C(F)(F)F)c(Cl)c2)cc1`, in assay [1], the remaining parasite growth % (stronger effect = lower value) was 67.3%. Further, the activity, percent of control in [11] was 97.4%. In addition, the parasite growth, % of DMSO control in assay [3] was 34.8%. In assay [4], this compound registered a parasite growth remaining, % of DMSO control (lower = more inhibition) of 96.7%. Also, in assay [5], the parasite growth, % of control (lower = inhibition) worked out at 95.9%. The figures for the Potency in assay [7], in [17] and in assay [14] were 0.332 µM (active), 20.9 µM (active) and 18.7 µM (active), respectively. The cell viability, % of control (lower = more cytotoxic) in assay [12] amounted to 41.1%. In addition, in assay [13], the viability (% of control) was 20.3%. In addition, the Potency result in assay [9], in assay [10] and in assay [15] was “inactive” in each case.
